In PubChem BioAssay:
Unmarked numbers belong to inactive results. How the calls were made is not given here. Non-standard residues stand in square brackets, D forms with d. Residues, ends and D or L forms follow the SMILES beside them. Groups on a side chain read outwards from the residue. *: point of attachment. X2 = CCC(C)C(N)C1=NC(C(=O)*)CS1; Orn = NCCC[CH](N)C(=O)O

System: Aerobactin synthetase IucA (Klebsiella pneumoniae hvKP1)
Experiment: Biochemical IucA enzyme inhibition primary screen of the Spectrum library (AID 1346200);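 further: 100% = wells without compound and 0% = wells lacking enzyme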
Conditions: malachite green pyrophosphate, A620, at 8 µM, hits give low values

SMILES | activity remaining [%]
CCC(C)C(N)C1=NC(C(=O)NC(CC(C)C)C(=O)NC(CCC(=O)O)C(=O)NC(C(=O)NCCCCC2NC(=O)C(CC(N)=O)NC(=O)C(CC(=O)O)NC(=O)C(Cc3cnc[nH]3)NC(=O)C(Cc3ccccc3)NC(=O)C(C(C)CC)NC(=O)C(CCCN)NC2=O)C(C)CC)CS1 (stereo not drawn) (cyclo(DNK([Ile-Glu-Leu-X2])[Orn]IFH); configuration not given here) | 123
C[C@](N)(Cc1ccc(O)cc1)C(=O)O | 120
Cn1c([N+](=O)[O-])cnc1COC(N)=O | 104
Nc1ccc(S(=O)(=O)Nc2ccnn2-c2ccccc2)cc1 | 117
NCCCCCC(=O)O | 113
COc1cccc2c1C(=O)c1c(O)c3c(c(O)c1C2=O)C[C@@](O)(C(=O)CO)C[C@@H]3OC1C[C@H](N)[C@H](O)[C@H](C)O1 (some centres undefined) | 87.4
CC1=C2[C@H]([C@@H](C)CC[C@@H]2/C=C(\C)C(=O)O)[C@@H](O)C1 | 116
O=C(O)C1CC(C2CCCCN2)CN2CCCCC12 (centres undefined) | 115
CN1CCN(C2=Nc3cc(Cl)ccc3Nc3ccccc32)CC1 | 120
CC(=O)OC1CCC2(C)C3CC(=O)C4(C)C(CC5OC6(CCC(C)CO6)[C@@H](C)C54)C3CC[C@H]2C1 (some centres undefined) | 102
CC(=O)O[C@H]1CC[C@@]2(C)C(CC[C@]3(C)C2CC=C2C4CC(C)(C)CC[C@]4(C)CC[C@]23C)C1(C)C (some centres undefined) | 102
N#Cc1ccc2c(c1)N(CCCN1CCC(O)CC1)c1ccccc1S2 | 111
CCOc1nc2cccc(C(=O)OC(C)OC(=O)OC3CCCCC3)c2n1Cc1ccc(-c2ccccc2-c2nn[nH]n2)cc1 (centres undefined) | 104
Nc1nc(=S)c2[nH]cnc2[nH]1 | 121
CC1=C(/C=C/C(C)=C/C=C/C(C)=C/C=C/C=C(C)/C=C/C=C(C)/C=C/C(=O)[C@]2(C)C[C@@H](O)CC2(C)C)C(C)(C)C[C@H](O)C1 | 108
O=C(O)c1cn(-c2ccc(F)cc2)c2cc(N3CCNCC3)c(F)cc2c1=O | 118
O=C1c2cccc(O)c2C(=O)c2c(O)cccc21 | 93.6
COC(=O)c1c(OC)cc2c(c1C)Oc1c(Cl)c(OC(C)=O)c(Cl)c(C)c1C(=O)O2 | 98.6
Cc1cccc(C(=O)O)c1O | 91.3
COc1cc(C(=O)O[C@H]2CC[C@@]3(C)[C@@H]4CC[C@H]5[C@]6(O)C[C@H](O)[C@@]7(O)[C@@H](CN8C[C@@H](C)CC[C@H]8[C@@]7(C)O)[C@]6(O)C[C@@]53OC24O)cc(OC)c1OC | 123
O=C(O)c1ccc(S(=O)(=O)N(Cl)Cl)cc1 | 113
O=c1c(O)c(-c2ccc(O)cc2O)oc2cc(O)cc(O)c12 | 96.8
C[C@]12CCC3c4ccc(OC(=O)c5ccccc5)cc4CCC3C1CCC2=O (some centres undefined) | 116
CC(C)=CC1C(C(=O)O)C1(C)C (centres undefined) | 121
CC(N=C(NC#N)Nc1ccncc1)C(C)(C)C (centres undefined) | 105
FC(F)(F)C(Cl)Br (centres undefined) | 106
CC1CCc2cc(F)cc3c(=O)c(C(=O)O)cn1c23 (centres undefined) | 119
C[C@H]1c2cccc(O)c2C(O)=C2C(=O)[C@]3(O)C(O)=C(C(N)=O)C(=O)[C@@H](N(C)C)[C@@H]3[C@@H](O)[C@@H]21 | 93.8
COc1ccc2nc(S(=O)Cc3ncc(C)c(OC)c3C)[nH]c2c1 (centres undefined) | 126
